In PubChem BioAssay (NCI):
“And” between values parts separate entries of the source, which are not always exact repeats. Equal entries are not always repeated. About 83,000 compounds went through this panel and 20% of them were active in at least one assay; those are over-represented in the sample as a whole.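 Growth was measured after 48 h exposure to one concentration of compound in 96-well plates. Values under 10 count as active.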 The source made the active and inactive calls.

What was measured:
Test in all cases: NCI-60 one-dose screen, 48 h (100 = growth as untreated, 0 = no growth, -100 = all killed)
HCT-15 colon = settings: 10 µM unless noted
HT29 colon = settings: 10 µM unless noted
SNB-19 CNS = settings: 10 µM unless noted
U251 CNS = settings: 10 µM unless noted
PC-3 prostate = settings: 10 µM unless noted
SK-MEL-5 melanoma = settings: 10 µM unless noted
UACC-62 melanoma = test system: UACC-62 melanoma
LOX IMVI melanoma = settings: 10 µM unless noted
SK-MEL-28 melanoma = settings: 10 µM unless noted
SK-MEL-2 melanoma = settings: 10 µM unless noted
EKVX NSCLC = settings: 10 µM
SN12C renal = settings: 10 µM unless noted
UO-31 renal = settings: 10 µM unless noted
TK-10 renal = test system: TK-10 renal
ACHN renal = settings: 10 µM unless noted
A498 renal = settings: 10 µM unless noted
CCRF-CEM leukemia = settings: 10 µM
MOLT-4 leukemia = settings: 10 µM unless noted
SNB-75 CNS = settings: 10 µM unless noted
CAKI-1 renal = settings: 10 µM unless noted

Measured: growth

CCCCCCCCCCCCCCCc1ccc(N)c(OC2OC(CO)C(O)C(O)C2O)c1 (stereo not given)
active: CCRF-CEM leukemia 5.48%
inactive: HCT-15 colon 98.4% | HT29 colon 103% | SNB-19 CNS 101% | U251 CNS 89.7% | PC-3 prostate 58.3% | SK-MEL-5 melanoma 111% | UACC-62 melanoma; 10 µM unless noted 76.3% | LOX IMVI melanoma 86.3% | SK-MEL-28 melanoma 112% | SK-MEL-2 melanoma 80.6% | EKVX NSCLC 81.6% | SN12C renal 87.6% | UO-31 renal 57.6% | TK-10 renal; 10 µM unless noted 113% | ACHN renal 86.1% | A498 renal 79.2% | MOLT-4 leukemia 60.8%

Cn1cnc([N+](=O)[O-])c1Sc1ncn[nH]1
inactive: HCT-15 colon 107% | HT29 colon 104% | SNB-75 CNS 85.6% | SNB-19 CNS 111% | U251 CNS 108% | SK-MEL-5 melanoma 104% | UACC-62 melanoma; 10 µM unless noted 108% | LOX IMVI melanoma 93.1% | SK-MEL-28 melanoma 104% | EKVX NSCLC 101% | SN12C renal 101% | UO-31 renal 82.9% | TK-10 renal; 10 µM unless noted 106% | ACHN renal 110% | CAKI-1 renal 68.4% | A498 renal 117% | MOLT-4 leukemia 121%

CC1CCC2(C(=O)O)CCC3(C)C(=CCC4C5(C)CCC(O)C(C)(C)C5CCC43C)C2C1C (stereo not given)
inactive: HCT-15 colon 32.4% and 66.2% | SNB-75 CNS 32.2% and 95.6% | SNB-19 CNS 63.4% and 91.6% | U251 CNS 42.9% and 77.6% | PC-3 prostate 65.1% and 79.8% | SK-MEL-5 melanoma 24.7% and 96.2% | UACC-62 melanoma; 10 µM 88.6% and 81.2% | LOX IMVI melanoma 25.3% and 70.1% | SK-MEL-28 melanoma 35.9% and 78.7% | SK-MEL-2 melanoma 82.5% and 86.8% | EKVX NSCLC 74% and 70.8% | SN12C renal 79.3% and 99.7% | TK-10 renal; 10 µM 90.6% and 88.5% | ACHN renal 57.7% and 76.2% | CAKI-1 renal 40.4% and 90.8% | A498 renal 103%
5.91% (active) and 55.4% (inactive): UO-31 renal
active: UACC-62 melanoma; 100 µM -65.9% and -92.3% | TK-10 renal; 100 µM -77.6% and -96.8%
-11.8% (active) and 84.5% (inactive): MOLT-4 leukemia
-22.1% (active) and 35.8% (inactive): CCRF-CEM leukemia

Oc1ccc(Cc2ccccc2Cl)c(O)c1
inactive: HCT-15 colon 97.2% | HT29 colon 106% | SNB-75 CNS 80.5% | SNB-19 CNS 100% | U251 CNS 96.2% | PC-3 prostate 82.5% | SK-MEL-5 melanoma 97.7% | UACC-62 melanoma; 10 µM unless noted 85.7% | LOX IMVI melanoma 86.3% | SK-MEL-28 melanoma 110% | SK-MEL-2 melanoma 97.8% | EKVX NSCLC 96.3% | SN12C renal 91.2% | UO-31 renal 61.1% | TK-10 renal; 10 µM unless noted 103% | ACHN renal 92% | CAKI-1 renal 91% | A498 renal 75.3% | CCRF-CEM leukemia 94.1% | MOLT-4 leukemia 88.7%

Nc1cc(N)c(N)cc1N
active: SK-MEL-5 melanoma -92.7% | UACC-62 melanoma; 10 µM unless noted -40.3% | LOX IMVI melanoma -93.8% | SK-MEL-2 melanoma -62.5% | SN12C renal -69.7% | UO-31 renal -0.0578% | ACHN renal 8.63%
inactive: HCT-15 colon 54.2% | HT29 colon 82.4% | SNB-75 CNS 56.6% | SNB-19 CNS 84.5% | U251 CNS 15.6% | PC-3 prostate 92.7% | SK-MEL-28 melanoma 78.7% | EKVX NSCLC 57.5% | TK-10 renal; 10 µM unless noted 101% | CAKI-1 renal 82.5% | A498 renal 99.8% | CCRF-CEM leukemia 89.6% | MOLT-4 leukemia 83.2%

Cl
inactive: HCT-15 colon 102% | HT29 colon 106% | SNB-75 CNS 96.9% | SNB-19 CNS 99.3% | U251 CNS 102% | PC-3 prostate 106% | SK-MEL-5 melanoma 105% | UACC-62 melanoma; 10 µM unless noted 105% | LOX IMVI melanoma 97% | SK-MEL-28 melanoma 136% | EKVX NSCLC 100% | SN12C renal 104% | UO-31 renal 87.1% | TK-10 renal; 10 µM unless noted 109% | ACHN renal 104% | CAKI-1 renal 95.6% | A498 renal 88.1% | CCRF-CEM leukemia 106% | MOLT-4 leukemia 88.5%
